Inconclusive results are not listed. Calls of active or inactive are those of the source. Unless noted, calls come from the whole dose curve; as a rule, active = well fitted curve in the direction sought with a large enough effect; inconclusive = small, poorly fitted or top-dose-only effect, or another doubt; inactive = no such curve, though single readings can be large; an effect the other way counts as inactive or inconclusive.
Legend:
[1] = Cell Viability - Jurkat (AID 426;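 active = dose-dependent loss of cell ATP signal giving a full or clear fitted curve, ranked by lower potency value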; note: potency is the fitted concentration of half-maximal effect); conditions: qHTS
Method in brief: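 Cells of the human T-cell leukemia line Jurkat (E6-1) are seeded at 5000 per well, treated with compound across a concentration range for 40 hours at 37 °C, then lysed with CellTiter-Glo; luminescence reports ATP.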

[2] = Cell Viability - Hek293 (AID 427;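 active = compounds whose dose-response curve shows a full or clear partial loss of cell viability, called from curve shape rather than a numeric limit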;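 note: potency is the fitted concentration of half-maximal effect; cells exposed to compound for 40 hours at 37 °C before reading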); conditions: qHTS
Method in brief: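 Luminescent ATP read-out (CellTiter-Glo, 20 min RT) after 40 hr compound exposure at 37 °C in complete medium. Signal normalized to DMSO (basal) and 100 uM tamoxifen (100% inhibition); concentration-response fitted with the standard Hill equation to give AC50.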

[3] = Cell Viability - HepG2 (AID 433; calls by dose curve;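 note: potency is the fitted concentration of half-maximal effect; potency for ATP loss meaning cytotoxicity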); conditions: qHTS
Method in brief: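 HepG2 cells, 1500 per well, treated 40 hr at 37 °C in complete medium; viability from intracellular ATP by CellTiter-Glo luminescence. Normalized to DMSO and 100 uM tamoxifen; AC50 from Hill fit of qHTS concentration-response.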

[4] = Cell Viability - MRC5 (AID 434; calls by dose curve;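 note: potency is the fitted concentration of half-maximal effect; potency reflects cytotoxicity seen as loss of intracellular ATP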); conditions: MRC5 lung fibroblast viability, qHTS
Method in brief: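 Decrease in intracellular ATP, quantified by luciferase light output, reflects compound toxicity toward MRC5 cells exposed for 40 hr in complete culture medium. Concentration-response curves, scaled between DMSO and 100 uM tamoxifen, gave AC50 values.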

[5] = Cell Viability - SK-N-SH (AID 435; calls by dose curve;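 note: potency is the fitted concentration of half-maximal effect; compound exposure lasted 40 h at 37 °C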); conditions: SK-N-SH neuroblastoma cell viability qHTS
Method in brief: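 SK-N-SH neuroblastoma cells (1500/well) treated 40 h at 37 °C in complete medium; viability read as cellular ATP by CellTiter-Glo luminescence. Normalized to DMSO and 100 uM tamoxifen; AC50 from Hill fits of qHTS concentration-response.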

[6] = molecular target: Mitogen-activated protein kinase 10 (Mus musculus) (UniProt Q61831); experiment: JNK3 AlphaScreen Assay (AID 530; active = well fitted curve in either direction with a large enough effect, not every such curve was filed as active;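 note: kinase came from lysate of stimulated human HepG2 cells; signal reports phosphorylation of biotinylated GST-cJun 1-79 at Ser73 with 10 µM ATP; % is set by controls: 0 for no effect and ±100 for the full control effect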)
Method in brief: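 Phosphorylation of biotinylated GST-cJun(1-79) at Ser73 is measured by AlphaScreen proximity luminescence. Enzyme is JNK3 in HepG2 lysates activated with interleukin-1beta and tumor necrosis factor alpha; ATP is 10 uM final.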

[7] = Cell Viability - N2a (AID 540); conditions: N2a mouse neuroblastoma cell viability; activity change, negative = cytotoxicity: at 92.2 µM (top of the series);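 note: plate controls were DMSO alone for no effect and tamoxifen control for full effect; nearly all actives have a fitted effect of over 45% in size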
Method in brief: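 Cytotoxicity was scored as loss of cellular ATP in N2a cells, a mouse neuroblastoma line. Compounds are applied in a qHTS concentration series for 40 hr at 37 °C.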

[8] = Cell Viability - NIH 3T3 (AID 541); conditions: NIH 3T3 cell viability, qHTS; activity change, negative = cytotoxicity: at 92.2 µM (top of the series);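 note: plate controls were DMSO alone for no effect and tamoxifen positive control for full effect; nearly all actives have a fitted effect of over 25% in size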
Method in brief: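 Cells seeded at 1000/well, rested 5 hr at 37 °C, then dosed and incubated 40 hr at 37 °C. CellTiter-Glo added, 20 min room temperature, luminescence read. AC50 by Hill fit.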

[9] = Cell Viability - HUV-EC-C (AID 542); note: % is set by controls: 0 for no effect and ±100 for the full control effect; nearly all actives have a fitted effect of over 35% in size
Method in brief: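 Cells were seeded at 1000 per well and incubated 5 hr at 37 °C before compound addition. After 40 hr at 37 °C, CellTiter-Glo reagent was added for 20 min and luminescence read. AC50 values came from Hill-equation modelling.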

[10] = Cell Viability - H-4-II-E (AID 543); note: % is set by controls: 0 for no effect and ±100 for the full control effect; nearly all actives have a fitted effect of over 35% in size
Method in brief: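 Cells seeded at 1500 per well and rested 5 hr; compounds added; 40 hr incubation at 37 °C; CellTiter-Glo added, 20 min at room temperature; luminescence read. Hill-equation fits gave AC50.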

[11] = Cell Viability - SH-SY5Y (AID 544); note: nearly all actives have a fitted effect of over 55% in size
Method in brief: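 Cells were plated at 1500 per well and allowed 5 hr at 37 °C. Compounds were added across a concentration range and incubated 40 hr at 37 °C. CellTiter-Glo was added for 20 min at room temperature before luminescence reading.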

[12] = Cell Viability - Renal Proximal Tubule (AID 545); conditions: renal proximal tubule cells viability, primary cells of rat origin; at 91.7 µM (top of the series); note: nearly all actives have a fitted effect of over 40% in size
Method in brief: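 Rat renal proximal tubule primary cells, 1000/well, exposed to compounds for 40 hr at 37 °C in complete medium; cellular ATP read by CellTiter-Glo luminescence. AC50 from concentration-response fitted with standard Hill equation.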

[13] = Cell Viability - Mesenchymal (AID 546); conditions: mesenchymal cells viability, qHTS; activity change, negative = cytotoxicity: at 91.7 µM (top of the series);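 note: cells exposed to compound for 40 hours before reading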
Method in brief: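 In this qHTS cytotoxicity format, glomerulus-derived human mesenchymal kidney cells received compound for 40 hr, then luciferase-based ATP quantitation. Concentration-response data were fitted with the Hill equation.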

[14] = Cellular Toxicity (caspase-3) HepG2 (AID 654);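 note: cells exposed to compound for 16 hours before reading; 0% = DMSO alone and 100% = caspase signal from 100 µM tamoxifen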
Method in brief: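 Caspase 3/7 activation in HepG2 is measured as rising luminescence after a 16 hr treatment at 37 °C. Values are scaled between DMSO basal and 100 uM tamoxifen, and AC50 is fitted with the Hill equation.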

[15] = Cellular Toxicity (caspase-3) Jurkat (AID 655); conditions: Jurkat caspase-3 activation, luminescence, DMSO = 0%, tamoxifen = 100%; at 92.2 µM (top of the series);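 note: cells exposed to compound for 16 h at 37 °C before reading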
Method in brief: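 Jurkat cells (5000/well) in complete medium exposed 16 h at 37 C; caspase-3/7 activity read by Caspase-Glo luminescence after 20 min at room temperature. Normalized to DMSO and 100 uM tamoxifen; AC50 from Hill fits.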

[16] = Cellular Toxicity (caspase-3) HUV-EC-C (AID 656)
Method in brief: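 HUV-EC-C cells (1000/well) in complete medium, compound-treated 16 h at 37 °C; caspase-3/7 activity read by Caspase-Glo 3/7 luminescence. Normalized to DMSO (basal) and 100 uM tamoxifen (100%); AC50 from Hill-equation concentration-response fits.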

[17] = Cellular Toxicity (caspase-3) SHSY5Y (AID 657)
Method in brief: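 SH-SY5Y human neuroblastoma cells, 1500/well, exposed to compound for 16 hours at 37 °C in complete medium. Caspase-3/7 activity read by Caspase-Glo luminescence after 1 hr at room temperature, normalized to DMSO and 10 uM staurosporine; AC50 from Hill fit.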

[18] = Cellular Toxicity (caspase-3) BJ (AID 658);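 note: 0% = DMSO basal and 100% = 10 µM staurosporine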
Method in brief: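 Plated BJ cells (1000/well) rested 5 hr, received compound for 16 hr at 37 °C, then Caspase-Glo 3/7 reagent for 1 hr at room temperature before luminescence reading.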

[19] = Cellular Toxicity (caspase-3) MRC-5 (AID 659);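 note: 0% = DMSO basal and 100% = 10 µM staurosporine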
Method in brief: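 Apoptosis readout in MRC-5 cells: luciferase light generated after caspase 3/7 cleaves a peptide-aminoluciferin substrate, measured post 16 hr compound incubation at 37 °C.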

[20] = Cellular Toxicity (caspase-3) Mesangial (AID 660);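 note: cells exposed to compound for 16 h before the caspase read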
Method in brief: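 Seed cells derived from normal human renal glomeruli, incubate 5 h, add compounds across concentrations and incubate 16 h at 37 °C. Caspase 3/7 activation is then quantified by luciferase light, with AC50 derived by Hill modeling.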

[21] = Cellular Toxicity (caspase-3) SK-N-SH (AID 661);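 note: 0% = DMSO basal and 100% = 10 µM staurosporine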
Method in brief: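 Cells were seeded and incubated 5 hr at 37 °C, dosed with compound over a concentration range for 16 hr, then given Caspase-Glo 3/7 reagent for 1 hr at room temperature before luminescence reading.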

[22] = Cellular Toxicity (caspase-3) H-4-II-E (AID 663); conditions: Potency: caspase-3 activation;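 note: cells exposed to compound for 16 hr before readout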
Method in brief: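 Caspase 3/7 activation measured in H-4-II-E cells in complete culture medium after 16 hr treatment at 37 °C, using luciferase-coupled substrate readout; AC50 values come from Hill-equation fits of normalized concentration-response data.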

[23] = Cellular Toxicity (caspase-3) Hek293 (AID 664);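 note: cells exposed to compound for 16 h at 37 °C before readout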
Method in brief: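 qHTS, HEK293 (human embryonic kidney), 16 h cpd exposure in complete medium. Caspase-3/7 activation = luminescence increase; normalized to DMSO/100 uM tamoxifen; Hill-fit AC50.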

[24] = Cellular Toxicity (caspase-3) N2a (AID 665);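 note: compound exposure lasted 16 h at 37 °C before readout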
Method in brief: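 Caspase-3/7 activation, measured as increased luminescence from aminoluciferin release, is quantified in mouse N2a cells exposed to compounds for 16 h. Values are normalized to DMSO and 10 uM staurosporine, with AC50 derived by Hill modelling.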

[25] = Cellular Toxicity (caspase-3) NIH 3T3 (AID 666);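 note: caspase signal read after 16 h compound exposure; 0% = DMSO basal and 100% = 100 µM tamoxifen stimulation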
Method in brief: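 Cells were plated at 1000 per well and incubated 5 hr at 37°C, then compound was added for 16 hr. Caspase-Glo 3/7 reagent followed for 20 min at room temperature before luminescence was read.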

[26] = Cellular Toxicity (caspase-3) Renal Proximal Tubule (AID 667);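 note: cells exposed to compound for 16 hours at 37 °C before detection; 0% = DMSO basal and 100% = 10 µM staurosporine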
Method in brief: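 Freshly isolated primary rat kidney proximal tubule cells, 1000/well, treated 16 hr at 37 °C, then Caspase-Glo 3/7 luminescence after 1 hr. Normalized to DMSO and 10 uM staurosporine; AC50 from Hill fit.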

[27] = MultiTox-Fluor Cytotoxicity Assay - LYMP1-001 - Dead Cells (AID 946);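 note: 0% = DMSO and 100% = tetraoctylammonium bromide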
Method in brief: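 AC50 from Hill fit of concentration-response; data normalized to DMSO (basal) and 15 uM tetraoctylammonium bromide (100%). LYMP1-001 lymphoblastoid cells, 2500/well, 16 hr compound at 37 C; dead-cell protease fluorescence, Ex/Em 485/520.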

[28] = MultiTox-Fluor Cytotoxicity Assay - LYMP1-001 - Live Cells (AID 947);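 note: 0% = DMSO only and full inhibition = tetraoctylammonium bromide control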
[29] = Cell Viability - LYMP1-002 - Assay at 16 hr (AID 948);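 note: 0% = DMSO alone and full effect = 92 µM tetraoctylammonium bromide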
Method in brief: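 LYMP1-002 human lymphoblastoid cells, 2500/well, were treated with compounds for 16 hr at 37 C in complete medium. Viability was read as intracellular ATP by CellTiter-Glo luminescence, and AC50 was derived from a Hill fit to concentration-response data.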

[30] = MultiTox-Fluor Cytotoxicity Assay - LYMP1-002 - Live Cells (AID 955); note: % is set by controls: 0 for no effect and ±100 for the full control effect
Method in brief: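 Cells were seeded at 2500 per well and incubated 5 hr. Compounds were then added for 16 hr at 37 C, followed by MultiTox-Fluor reagent for 60 min at room temperature and fluorescence reading of viable-cell protease signal.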

[31] = MultiTox-Fluor Cytotoxicity Assay - LYMP1-003 - Dead Cells (AID 961);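 note: 0% = DMSO and 100% = tetraoctylammonium bromide; nearly all actives have a fitted effect of over 70% in size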
Method in brief: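 Human lymphoblastoid LYMP1-003 cells (2500/well) were treated with compounds for 16 hr at 37 C in complete medium. Dead-cell protease release was read by bis-AAF-R110 fluorescence (Ex/Em 485/520). AC50 came from Hill fits, normalized to DMSO and 15 uM tetraoctylammonium bromide.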

[32] = MultiTox-Fluor Cytotoxicity Assay - LYMP1-003 - Live Cells (AID 962);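 note: 0% = DMSO only and full loss = 92 µM tetraoctylammonium bromide; cytotoxic hits lower the live-cell protease signal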
Method in brief: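 Acute cytotoxicity is scored as a drop in live-cell protease activity in human lymphoblastoid LYMP1-003 cells after 16 hr compound exposure at 37 C. AC50 values come from Hill-equation modelling of concentration-response data.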

[33] = Cell Viability - LYMP1-003 - Assay at 24 hr (AID 963);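 note: plate controls were DMSO only for no effect and tetraoctylammonium bromide positive control for full effect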
Method in brief: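 Cytotoxicity is scored as a concentration-dependent fall in ATP-linked luciferase signal in human lymphoblastoid LYMP1-003 cells treated 24 hr at 37 C in complete culture medium.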

[34] = Cell Viability - LYMP1-003 - Assay at 40 hr (AID 964); note: % is set by controls: 0 for no effect and ±100 for the full control effect; nearly all actives have a fitted effect of over 60% in size
Method in brief: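 Luminescent ATP signal (CellTiter-Glo) served as the viability read-out after 40 hr compound treatment of human lymphoblastoid LYMP1-003 cells at 37 C. Decreases in ATP were fitted with the Hill equation to give AC50.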

[35] = Cell Viability - LYMP2-003 (AID 965);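 note: cells exposed to compounds for 24 h before reading; 0% = DMSO only and full effect = 92 µM tetraoctylammonium bromide; nearly all actives have a fitted effect of over 50% in size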
Method in brief: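 Human lymphoblastoid LYMP2-003 cells, 2500/well, exposed to compounds for 24 h at 37 C in complete medium. Viability read as intracellular ATP by CellTiter-Glo luminescence; AC50 from Hill-equation fits of qHTS concentration-response data.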

[36] = Cell Viability - LYMP2-004 (AID 966);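 note: plate controls were DMSO only for no effect and tetraoctylammonium bromide control for full effect; nearly all actives have a fitted effect of over 65% in size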
Method in brief: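 qHTS cytotoxicity: human lymphoblastoid line, 24 hr compound treatment, 37 C, complete medium. Viability read as cellular ATP via luciferase luminescence; tetraoctylammonium bromide served as positive control.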

[37] = Cell Viability - LYMP2-005 (AID 967);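 note: plate controls were DMSO only for no effect and 92 µM tetraoctylammonium bromide control for full effect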
Method in brief: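 Human lymphoblastoid LYMP2-005 cells, 2,500 per well in complete medium, rested 5 h at 37C then compound-treated 24 h at 37C. Intracellular ATP read by CellTiter-Glo luminescence after 30 min at room temperature; AC50 from Hill-equation fits of concentration-response data.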

[38] = Cell Viability - LYMP2-009 (AID 968);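 note: 0% = DMSO alone and the full-kill end = tetraoctylammonium bromide at 92 µM; nearly all actives have a fitted effect of over 55% in size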

C[C@H](CCC(=O)O)[C@H]1CC[C@H]2[C@@H]3CC[C@@H]4C[C@H](O)CC[C@]4(C)[C@H]3CC[C@]12C
inactive: Potency [1] > 92 µM | Potency [2] > 92 µM | Potency [3] > 92 µM | Potency [4] > 92 µM | Potency [5] > 92 µM | Potency [6] | activity change, negative = cytotoxicity [7] 2.31% | Potency [8] | outcome [9] | Potency [10] | Potency [11] | activity change, negative = cytotoxicity [12] -4.96% | activity change, negative = cytotoxicity [13] 15.4% | outcome [14] | caspase-3 activation [15] -0.354% | outcome [16] | outcome [17] | outcome [18] | outcome [19] | outcome [20] | outcome [21] | Potency [22] | outcome [23] | outcome [24] | outcome [25] | outcome [26] | Potency [27] | Potency [28] | Potency [29] | Potency [30] | Potency [31] | Potency [32] | Potency [33] | Potency [34] | Potency [35] | Potency [36] | Potency [37] | Potency [38]

Source: PubChem BioAssay (NCATS)
